FUS suppressor: qHTS for Suppressors of FUS Proteinopathy: Primary screen using FUS-linked yeast assay | hit rate 0.24% among 390,000 | Potency, µM (series often up to 76.6 µM), usual class: activators | S. cerevisiae FUS-expressing, growth rescue, OD600, 24 h; note: nearly all actives have a fitted effect of over 55% in size
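Quantitative HTS measuring growth restoration of FUS-toxic yeast. Galactose-induced cells (OD 0.005) were exposed 24hr at 30C to compounds at several concentrations, then absorbance at 600 nm was recorded.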
ALOX12 inh: Primary qHTS assay for inhibitors of human arachidonate 12S-lipoxygenase (ALOX12): Round 2; AID 1671190, 2021; purified 12hLO, xylenol orange hydroperoxide absorbance; Polyunsaturated fatty acid lipoxygenase ALOX12 (Homo sapiens), P18054; hit rate 1.1% among 580,000; Potency, µM (top dose mostly 108 µM), hits mostly inhibitors
Target sequence (P18054 whole entry, looked up): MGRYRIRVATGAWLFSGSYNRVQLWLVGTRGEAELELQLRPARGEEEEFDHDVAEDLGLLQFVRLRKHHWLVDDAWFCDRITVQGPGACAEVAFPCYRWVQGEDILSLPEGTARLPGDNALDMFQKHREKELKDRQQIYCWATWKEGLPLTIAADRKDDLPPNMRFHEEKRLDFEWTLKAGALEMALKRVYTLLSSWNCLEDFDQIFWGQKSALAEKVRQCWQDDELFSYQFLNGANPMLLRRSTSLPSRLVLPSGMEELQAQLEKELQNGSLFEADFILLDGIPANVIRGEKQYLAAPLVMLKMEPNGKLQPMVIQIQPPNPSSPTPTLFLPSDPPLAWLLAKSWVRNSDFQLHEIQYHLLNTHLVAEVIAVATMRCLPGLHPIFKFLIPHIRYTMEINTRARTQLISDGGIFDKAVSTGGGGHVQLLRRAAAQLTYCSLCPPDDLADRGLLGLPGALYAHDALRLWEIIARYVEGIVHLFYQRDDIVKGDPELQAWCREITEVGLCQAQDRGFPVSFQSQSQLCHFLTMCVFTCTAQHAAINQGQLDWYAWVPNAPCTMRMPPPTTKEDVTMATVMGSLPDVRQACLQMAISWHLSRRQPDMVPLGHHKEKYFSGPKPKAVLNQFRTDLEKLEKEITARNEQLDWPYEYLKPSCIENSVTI
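Purified human 12hLO at 150 nM in 25 mM Hepes, 0.01% Triton X-100, pH 7.0, preincubated 15 min at room temperature with compound. Reaction started with 40 uM arachidonic acid, 30 min at room temperature. Hydroperoxide measured by Fe-xylenol orange, 573/405 nm absorbance ratio.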
gsp antag: qHTS for Antagonists of gsp, the Etiologic Mutation Responsible for Fibrous Dysplasia/McCune-Albright Syndrome: qHTS; Potency, µM (highest dose often 76.9 µM), most hits filed as inhibitors; gsp-mutant cells, cAMP HTRF, 30 min; hit rate 0.4% among 340,000; calls by dose curve; cell line not stated here;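 note: intracellular cAMP measured with PDE inhibitor Ro 20-1724 present during compound exposure; nearly all actives have a fitted effect of over 65% in size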
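HTRF cAMP measurement after 30 min RT detection following 30 min, 37C compound treatment alongside […] (added as 300 uM solution) in G418-selected cells seeded at 2000/well and grown 16–24 h.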
Mito fusion act: qHTS Assay for Small Molecule Inhibitors of Mitochondrial Division or Activators of Mitochondrial Fusion; S. cerevisiae fusion-defective mutant growth rescue, CellTiterGlo 48 h; Potency, µM (highest dose often 46.1 µM), actives largely listed as activators; hit rate 0.23% among 320,000; AID 485298, 2010; note: nearly all actives have a fitted effect of over 45% in size
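Luminescent cell viability in 1536-well qHTS format served as the measure of rescued growth in ts fusion-mutant S. cerevisiae cultured on non-fermentable YPEG for 48 hours at 37C.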
gsp ag: qHTS for Agonist of gsp, the Etiologic Mutation Responsible for Fibrous Dysplasia/McCune-Albright Syndrome: qHTS. Potency, µM (highest dose often 76.9 µM), hits mostly activators. hit rate 0.13% among 340,000. AID 624287, 2012. gsp mutant cells, cAMP HTRF, 30 min; active = well fitted activation curve with a large enough effect; inconclusive = small, poorly fitted or top-dose-only effect, or another doubt; inactive = no such curve, though single readings can be large or run the other way; cell line not stated here;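 note: phosphodiesterase inhibitor Ro 20-1724 added with compounds to block cAMP breakdown; nearly all actives have a fitted effect of over 60% in size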
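Cells stably selected in G418 were plated at 2000/well, grown 16-24 hr, then given compounds in DMSO with the PDE inhibitor […] (300 uM solution added) for 30 min at 37C; cAMP was read by HTRF.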
Numbers stand for hits; - = inactive; ? = inconclusive; . = no result shown; [ ] = remark or other dose. Only some compounds are listed: those with a hit (about 1.6% of all), similar ones and a draw of the others. Unless noted, calls come from the whole dose curve; as a rule, active = well fitted curve in the direction sought with a large enough effect; inconclusive = small, poorly fitted or top-dose-only effect, or another doubt; inactive = no such curve, though single readings can be large; an effect the other way counts as inactive or inconclusive.

SMILES | FUS suppressor | ALOX12 inh | gsp antag | Mito fusion act | gsp ag
Cc1ccc(N=C2NC(=O)/C(=C/C=C/c3ccco3)S2)cc1 | . | 32µM | - | - | -
CC(=O)OCc1nc2sc3c(c2c(=O)[nH]1)CCCC3 | - | - | - | - | ?
COc1ccc(N=C(C)C2=C(O)c3ccccc3C2=O)cc1 | . | - | - | - | -
Cc1nc(NC(=O)C2CC2)sc1C(=O)Nc1ccccc1 | - | - | - | - | -[15.4 µM]
Cc1cnc(CCNC(=O)Cn2c(=O)oc3ccccc32)n1C1CCC1 | . | - | . | . | .
N#CCC(=O)Nc1ccc(C(=O)OCC(=O)Nc2ccc(N3CCCCC3)cc2)cc1 | . | - | . | . | .
O=C(c1cc(-c2ccncc2)nc2ccccc12)N1CCN(c2ccccc2O)CC1 | 18µM | - | - | - | -
O=C(c1ccccc1)N1CCN(C(=O)c2n[nH]c(=O)c3ccccc23)CC1 | . | - | . | . | .
Clc1ccccc1C1(c2ccnc(NCCc3cccnc3)n2)CCNCC1 | . | 20µM | . | . | .
Cc1ccc(-c2c(C(=O)N(C)Cc3ccccc3)oc(=O)c3ccccc23)cc1 | ? | - | - | 16µM | -
CCOc1ccccc1C(=O)Nc1ccc(S(=O)(=O)Nc2cc(OC)nc(OC)n2)cc1 | . | - | - | - | 20µM
CC(=O)Nc1ccc(NC(=O)c2cccc(-c3cc4ccccc4oc3=O)c2)cc1 | - | - | - | - | -[15.4 µM]
CC(C)(C)OC(=O)N1CCC(NC(=O)c2nc[nH]c2C(=O)NC2CCN(C(=O)OC(C)(C)C)CC2)CC1 | 11.2µM | - | - | - | -
Cc1cccn2c(=O)c3cc(C#N)c(=NC(=O)c4ccccc4)n(Cc4ccco4)c3nc12 | ? | 7.1µM | ? | . | -
COc1ccc(CCC(=O)N2C[C@@H]3CCCN4CCC[C@@H]([C@H]34)[C@H]2CCCC(=O)N2CCOCC2)cc1 | . | - | . | . | .
Cc1ccc(S(=O)(=O)NC(=O)NN2CCCCCC2)cc1 | - | ? | - | - | .
COc1ccc(-c2n[nH]c(=S)n2-c2ccc(C)cc2)cc1 | - | 17.8µM | - | - | ?
CC(C)(C)c1ccc(C2C(C(=O)c3ccco3)=C(O)C(=O)N2CC2CCCO2)cc1 (configuration not stated) | - | 22.4µM | - | - | ?
O=C(C1=C(O)C(=O)N(CC2CCCO2)C1c1ccccc1)c1ccco1 (configuration not stated) | - | - | - | - | -[15.4 µM]
NC(=O)NC(=O)CSc1ccc2ccccc2n1 | . | - | . | . | .
O=c1c2ccccc2sn1-c1ccc(F)cc1 | - | ? | - | - | .
CC(=O)Nc1cc(-c2cccc(C(=O)NCCN(C)C)c2)cn2c(-c3cccc(C(F)(F)F)c3)cnc12 | - | - | . | . | .
COC(=O)/C=C/c1ccc(OS(=O)(=O)c2ccc3c(c2)OCCCO3)c(OC)c1 | . | - | . | . | .
Cc1cc(C)nc(NC(=O)/C=C/c2ccccc2Cl)n1 | - | - | - | - | -
O=C(Nc1ccc(F)cc1F)c1cc(=O)c2ccccc2o1 | . | - | . | . | .
SMILES | FUS suppressor | ALOX12 inh | gsp antag | Mito fusion act | gsp ag
CCOc1[nH]c(/N=C/c2ccco2)c(C#N)c1C#N | - | 18µM | - | - | -
CCN1c2cc(C(=O)NCc3ccc(OC)cc3)ccc2C(=O)N2CCCCC21 (configuration not stated) | . | - | . | . | .
CC(=O)c1cccc(Nc2nc3ccccc3nc2NS(=O)(=O)c2ccccc2)c1 | . | - | . | . | .
COc1ccc(C2CC(C)=NN2c2nc(-c3ccc(F)cc3)cs2)cc1OC (configuration not stated) | . | - | . | . | .
O=C(CSc1nnc(-c2cccnc2)n1C1CCCCC1)NC1CCCCC1 | - | - | - | - | -
Cc1ccc(-n2c(O)c(C=Nc3ccccc3-c3n[nH]c(=S)[nH]c3=O)c3ccccc3c2=O)c(C)c1 | - | 15.8µM | - | - | ?
c1ccc2c(-c3ccn[nH]3)cccc2c1 | . | 25µM | . | . | .
O=[N+]([O-])c1cc(S(=O)(=O)Nc2ccccc2)ccc1N1CCN(c2ccccc2)CC1 | - | - | - | 20µM | -[15.4 µM]
CC(=O)c1ccc(N2CCN(C(=O)CCCc3nc4ccccc4s3)CC2)cc1 | - | - | 32µM | - | -
S=c1nc(-c2cc(Cl)ccc2Cl)[nH][nH]1 | - | 10µM | - | - | ?
Cc1sc2ncnc(N3CCC(C(=O)NNC(=O)COc4cccc(C(F)(F)F)c4)CC3)c2c1C | ? | - | 50µM | - | -
CNC(=O)c1ccsc1NC(=O)c1ccc2c(c1)CCCC2 | - | - | ? | 5.6µM | ?
CC(C)Cc1nc(Cn2cc(S(=O)(=O)N3CCCC3)ccc2=O)no1 | . | - | . | . | .
COc1cccc(C(N)=O)c1OCc1cccc(COc2c(OC)cccc2C(N)=O)c1 | . | - | . | . | .
COc1ccc(Br)cc1/C=C(/C#N)C(=O)C(C)C | . | - | . | . | .
CCN1CCN(C(=O)c2c(-c3ccccc3Cl)noc2C)CC1 | . | - | . | . | .
Cn1c(=O)c2c(nc(CN(Cc3ccccc3)Cc3ccccc3)n2CCCO)n(C)c1=O | . | - | . | . | .
Cc1cc2oc(=O)cc(CN3CCCCC3C)c2cc1Cl (configuration not stated) | - | 17.8µM | - | - | -
CC(C)C(=O)N1CCN(c2ccccc2NC(=S)NC(=O)c2cccs2)CC1 | - | ? | ? | - | -
CC(CCc1ccccc1)N1CCN(Cc2ccccc2)CC1 (configuration not stated) | - | 5.6µM | - | - | -
CCCCC(=O)n1ccn(S(=O)(=O)c2ccc(C)cc2)c1=O | . | - | . | . | .
Fc1ccc(-[n+]2nc(Nc3ccccc3)sc2-c2c(Cl)cccc2Cl)cc1 | - | ? | ? | - | .
COc1ccccc1N1CCN([C@@H]2[C@H](O)[C@H](CO)O[C@@H]2CNC(=O)c2cccc(F)c2)CC1 | . | - | . | . | .
Clc1ccc(Nc2ncnc3c2cnn3-c2ccccc2)cc1 | - | 25µM | - | ? | -
Cc1ccc2nc(-c3ccc(Cl)s3)cc(C(=O)O)c2c1 | . | - | . | . | .
CNC(=S)N/N=C/c1cccc(OCc2ccccc2F)c1 | - | ? | - | - | -[15.4 µM]
CN(Cc1ccc(N2CCCCC2)cc1)C(=O)CCC[C@H]1NC[C@@H]2C[C@H]1CN(Cc1ccccc1)C2 | . | 7.94µM | . | . | .
S=c1[nH]nc(COc2ccc3ccccc3c2)o1 | - | 40µM | - | - | -

Screening results deposited in PubChem BioAssay by National Center for Advancing Translational Sciences (NCATS).
